Results published in PubChem BioAssay AID1159580 (chemical genetic matrix, 2015).
Screen size: about 5,500 compounds; about 2,000 (36%) were called active. Roughly 18% stayed inconclusive and do not appear here. Rule as the data show it: active = normalized growth mostly below about 0.91 (no sharp cut-off); inconclusive = no clear call, values can overlap the other calls; inactive = mostly above about 0.92. The list shows a part of the results.

Assay: chemical genetic growth profiling, strain panel (AID 1159580);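 also: tested at 20 µM; growth read once vehicle control cultures reached saturation at 30 °C; 1 = growth at the plate median or of vehicle wells; lower values mean less growth of the strain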
Conditions: growth OD

Measured: normalized growth

Cc1cc(O)ccc1Cl
inactive: S. cerevisiae deletion strains, locus YKL009W, strain mrt4, hits give low values 0.979 | S. cerevisiae deletion strains, locus YKL068W, hits give low values 1 | S. cerevisiae deletion strains, locus YKL085W, strain MDH1 (second series), hits give low values 0.998 | S. cerevisiae deletion strains, locus YKL085W, strain MDH1, hits give low values 0.998 | S. cerevisiae deletion strains, locus YKL160W, strain elf1, hits give low values 1.02 | S. cerevisiae deletion strains, locus YKR001C, strain vps1, hits give low values 0.937 | S. cerevisiae deletion strains, locus YKR026C, strain gcn3, hits give low values 1.01 | S. cerevisiae deletion strains, locus YKR091W, strain srl3, hits give low values 1.03 | S. cerevisiae deletion strains, locus YLL001W, strain dnm1, hits give low values 0.992 | S. cerevisiae deletion strains, locus YLL026W, hits give low values 0.987 | S. cerevisiae deletion strains, locus YLL041C, strain sdh2, hits give low values 1 | S. cerevisiae deletion strains, locus YLR027C, strain aat2, hits give low values 1 | S. cerevisiae deletion strains, locus YLR039C, strain RIC1, hits give low values 0.874 | S. cerevisiae deletion strains, locus YLR058C, strain SHM2, hits give low values 1.02 | S. cerevisiae deletion strains, locus YLR102C, strain apc9, hits give low values 1 | S. cerevisiae deletion strains, locus YLR113W, strain HOG1, hits give low values 0.965 | S. cerevisiae deletion strains, locus YLR221C, strain rsa3, hits give low values 0.994 | S. cerevisiae deletion strains, locus YLR258W, strain gsy2, hits give low values 1.01 | S. cerevisiae deletion strains, locus YLR262C, strain YPT6, hits give low values 0.904 | S. cerevisiae deletion strains, locus YLR268W, strain sec22, hits give low values 0.991 | S. cerevisiae deletion strains, locus YLR320W, strain mms22, hits give low values 0.959 | S. cerevisiae deletion strains, locus YLR330W, strain CHS5, hits give low values 1 | S. cerevisiae deletion strains, locus YLR342W, strain FKS1 (second series), hits give low values 0.986 | S. cerevisiae deletion strains, locus YLR342W, strain FKS1, hits give low values 0.982 | S. cerevisiae deletion strains, locus YLR357W, strain rsc2, hits give low values 1.08 | S. cerevisiae deletion strains, locus YLR370C, strain arc18, hits give low values 1.01 | S. cerevisiae deletion strains, locus YLR371W, strain rom2, hits give low values 1 | S. cerevisiae deletion strains, locus YLR384C, strain iki3, hits give low values 0.993 | S. cerevisiae deletion strains, locus YLR418C, strain cdc73, hits give low values 1.02 | S. cerevisiae deletion strains, locus YML016C, strain PPZ1, hits give low values 1 | S. cerevisiae deletion strains, locus YML032C, strain rad52, hits give low values 0.981 | S. cerevisiae deletion strains, locus YML120C, strain ndi1, hits give low values 1 | S. cerevisiae deletion strains, locus YML124C, strain tub3, hits give low values 0.994 | S. cerevisiae deletion strains, locus YMR058W, strain fet3, hits give low values 0.965 | S. cerevisiae deletion strains, locus YMR078C, strain ctf18, hits give low values 1.01 | S. cerevisiae deletion strains, locus YMR129W, hits give low values 1.02 | S. cerevisiae deletion strains, locus YMR205C, strain PFK2, hits give low values 0.987 | S. cerevisiae deletion strains, locus YMR223W, strain ubp8, hits give low values 1.01 | S. cerevisiae deletion strains, locus YMR231W, strain pep5, hits give low values 1.02 | S. cerevisiae deletion strains, locus YMR263W, strain SAP30, hits give low values 1.02 | S. cerevisiae deletion strains, locus YMR307W, strain GAS1, hits give low values 0.957 | S. cerevisiae deletion strains, locus YNL067W, strain RPL9B, hits give low values 1.02 | S. cerevisiae deletion strains, locus YNL071W, strain lat1, hits give low values 1.01 | S. cerevisiae deletion strains, locus YNL153C, strain GIM3, hits give low values 1.03 | S. cerevisiae deletion strains, locus YNL183C, strain NPR1, hits give low values 0.896 | S. cerevisiae deletion strains, locus YNL209W, strain ssb2, hits give low values 1 | S. cerevisiae deletion strains, locus YNL233W, strain BNI4, hits give low values 1.01 | S. cerevisiae deletion strains, locus YNL248C, strain rpa49, hits give low values 1.02 | S. cerevisiae deletion strains, locus YNL250W, strain rad50, hits give low values 0.996 | S. cerevisiae deletion strains, locus YNL271C, strain bni1, hits give low values 1.01 | S. cerevisiae deletion strains, locus YNL298W, strain CLA4, hits give low values 0.95 | S. cerevisiae deletion strains, locus YNL307C, strain MCK1, hits give low values 1 | S. cerevisiae deletion strains, locus YNL322C, strain KRE1 (second series), hits give low values 1.06 | S. cerevisiae deletion strains, locus YNL322C, strain KRE1, hits give low values 0.999 | S. cerevisiae deletion strains, locus YNR049C, strain mso1, hits give low values 0.999 | S. cerevisiae deletion strains, locus YNR052C, strain pop2, hits give low values 1 | S. cerevisiae deletion strains, locus YOL012C, strain htz1 1.23 | S. cerevisiae deletion strains, locus YOL147C, strain pex11, hits give low values 0.997 | S. cerevisiae deletion strains, locus YOR001W, strain rrp6, hits give low values 0.991 | S. cerevisiae deletion strains, locus YOR061W, strain CKA2, hits give low values 0.999 | S. cerevisiae deletion strains, locus YOR069W, strain VPS5, hits give low values 1.01 | S. cerevisiae deletion strains, locus YOR070C, strain gyp1, hits give low values 0.993 | S. cerevisiae deletion strains, locus YOR080W, strain dia2, hits give low values 1.02 | S. cerevisiae deletion strains, locus YOR083W, strain WHI5, hits give low values 0.936 | S. cerevisiae deletion strains, locus YOR106W, strain vam3, hits give low values 0.976 | S. cerevisiae deletion strains, locus YOR136W, strain idh2, hits give low values 0.999 | S. cerevisiae deletion strains, locus YOR144C, strain elg1, hits give low values 1 | S. cerevisiae deletion strains, locus YOR184W, strain ser1, hits give low values 0.982 | S. cerevisiae deletion strains, locus YOR231W, strain MKK1, hits give low values 0.937 | S. cerevisiae deletion strains, locus YOR265W, strain rbl2, hits give low values 1.01 | S. cerevisiae deletion strains, locus YOR270C, strain vph1, hits give low values 1.01 | S. cerevisiae deletion strains, locus YOR290C, strain snf2, hits give low values 1.02 | S. cerevisiae deletion strains, locus YOR316C, strain cot1, hits give low values 1.01 | S. cerevisiae deletion strains, locus YPL051W, strain arl3, hits give low values 0.992 | S. cerevisiae deletion strains, locus YPL078C, strain atp4, hits give low values 0.938 | S. cerevisiae deletion strains, locus YPL106C, strain sse1, hits give low values 1.1 | S. cerevisiae deletion strains, locus YPL240C, strain hsp82, hits give low values 1.02 | S. cerevisiae deletion strains, locus YPL256C, strain CLN2, hits give low values 0.968 | S. cerevisiae deletion strains, locus YPR119W, strain clb2, hits give low values 1 | S. cerevisiae deletion strains, locus YPR141C, strain kar3, hits give low values 1 | S. cerevisiae deletion strains, locus YPR163C, strain tif3, hits give low values 1 | S. cerevisiae deletion strains, locus YPR167C, strain met16, hits give low values 0.994 | S. cerevisiae deletion strains, strain wtn01, hits give low values 0.974 | S. cerevisiae strains, strain wild type, hits give low values 1.01
active: S. cerevisiae deletion strains, locus YLR262C, strain YPT6 (second series), hits give low values 0.814 | S. cerevisiae deletion strains, locus YMR125W, strain sto1, hits give low values 1.13 [resistant]
